According to ChEMBL document CHEMBL4513216, “Probing the Open Global Health Chemical Diversity Library for Multistage-Active Starting Points for Next-Generation Antimalarials” (ACS Infect Dis, 2020):
The campaign covered roughly 69,000 compounds. About 8,600 (12%) showed an effect of 50% or more. The entries come from a sample that favours strong results as a whole.

system: Plasmodium berghei; experiment: Screen against P. berghei liver stage (PbLuc), transformed with Luciferase, at 10uM; assay type: functional, HepG2; settings: tested at 10 uM

Going from Cc1cnc(N2CCCn3c(nnc3CN(C)C(C)C)C2)nc1 to CCN(C(=O)CN1CCn2c(C)nnc2C1)C1=CCCCC1, the INHIBITION rises from -19.2% to -6.46%.

Compared with CCC(=O)N1CCC[C@]2(C(=O)N(C)C)CN(c3ccccn3)C[C@@H]2C1, CS(=O)(=O)N1C[C@@H](Oc2ccccn2)[C@H]2OCCC[C@H]21 is lower in INHIBITION: 34.2% for the first, 29% for the second.

First: CCN(Cc1ccc(C)o1)C(=O)C(C)n1ccnc1C(C)C (centres undefined)
Second: CCN(C)C(=O)c1coc(COc2ccccc2)n1
The INHIBITION of the first is higher: 13% for the first, -8.47% for the second.

Compared with Cc1cccc(C(Nc2nccc(-c3ccc(C)nc3C)n2)C2CC2)n1 (centres undefined), Cc1ccc(-c2ccnc(NC(c3ncccc3C)C3CC3)n2)c(C)n1 (centres undefined) is higher in INHIBITION: -11.2% for the first, 51.2% for the second.

Compared with Cc1cccnc1C(Nc1nccc(C2CCCC2)n1)C1CC1 (centres undefined), COc1ncccc1CN1C[C@H]2CCN(c3ccc(C)nn3)C[C@H]2C1 is higher in INHIBITION: 0.164% for the first, 41.4% for the second.

First: Cc1cc(C)c(S(=O)(=O)Nc2c(C)nc(N(C)C)nc2C)cc1C
Second: Cc1cc(C(=O)N2CC(O)CO2)c2ccc(C)c(C)c2n1 (centres undefined)
The INHIBITION of the first is lower: 4.12% for the first, 15% for the second.

Going from CCCN(C(=O)CN1CCn2c(nnc2C2CC2)C1)C1=CCCCC1 to CCN(C(=O)CN1CCn2c(nnc2C2CC2)C1)C1=CCCCC1, the INHIBITION rises from 18.7% to 51.2%.

Going from Cc1cn2nc(N3CCCCC3Cn3cccn3)sc2n1 (centres undefined) to Cc1ncc(CN2CCOC(c3ccc(-c4cnn(C)c4)cn3)C2)s1 (centres undefined), the INHIBITION falls from 11.6% to -6.92%.

Compared with O=C(NCCNc1cnccn1)N1CCN(c2nccs2)CC1, c1cnc(N2C[C@H]3CCN(Cc4ccncc4)C[C@H]3C2)nc1 is higher in INHIBITION: 29.2% for the first, 58.4% for the second.

Going from COc1ncccc1CN1C[C@@H]2CN(c3ncccn3)C[C@@H]2C1 to COc1ncccc1CN1C[C@H]2CCN(c3ncccn3)C[C@H]2C1, the INHIBITION rises from 47.4% to 56.4%.

Compared with c1cc(CN2CC[C@@H]3CN(c4cncnc4)C[C@@H]3C2)ccn1, Cc1ccc(CN2C[C@@H]3CN(c4ncccn4)C[C@@H]3C2)cc1 is higher in INHIBITION: 27.6% for the first, 40.8% for the second.

Compared with CC(=O)c1cnc(NCCN2CCCC2)nc1C, O=C(O)c1ccccc1CN1CCCC(Cc2ccn[nH]2)C1 (centres undefined) is lower in INHIBITION: 33.1% for the first, 7.721% for the second.

Going from CN1CCN(CCC(F)(F)C(F)F)CC12CCNC(=O)CC2 (centres undefined) to CC/C(C)=C/CCN1CCN(C)C2(CCNC(=O)CC2)C1 (centres undefined), the INHIBITION falls from 49.9% to 35.9%.

Going from CC(C)=CCC/C(C)=C/CN1CCN(C)C2(CCNC(=O)CC2)C1 (centres undefined) to Cc1ncc(CN2CCOC(c3ccc(-c4cc[nH]n4)cn3)C2)s1 (centres undefined), the INHIBITION falls from 67.5% to 19.6%.

Work on Cc1ncc(CN2CCOC(c3ccc(-c4ccccc4F)cn3)C2)s1 (centres undefined) yielded an INHIBITION of 95.3%.
